Results on 40 molecules are retold here after PubChem BioAssay.

Calls of active or inactive are those of the source.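 The calls were made as follows: active = mean inhibition over 43.08%, the solvent-only control mean plus 3 SD; inactive = the rest.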

In the test the target is Nuclear receptor coactivator 3 (Homo sapiens) (UniProt Q9Y6Q9). Put plainly: NCOA3 GAL4-fusion reporter inhibition – cell-based, luminescence, quadruplicate, confirmation (AID 588792).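 Also: 0% = DMSO treated cells and 100% = gossypol at 36 µM.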 The following applies: HEK293 GAL4-SRC3 luciferase reporter, at 3.6 µM, stronger effect = higher value. Background: A reporter such as luciferase makes a cellular process visible.
Sequence of Nuclear receptor coactivator 3 (Homo sapiens) (Q9Y6Q9 whole entry, looked up, the tested form may be a part): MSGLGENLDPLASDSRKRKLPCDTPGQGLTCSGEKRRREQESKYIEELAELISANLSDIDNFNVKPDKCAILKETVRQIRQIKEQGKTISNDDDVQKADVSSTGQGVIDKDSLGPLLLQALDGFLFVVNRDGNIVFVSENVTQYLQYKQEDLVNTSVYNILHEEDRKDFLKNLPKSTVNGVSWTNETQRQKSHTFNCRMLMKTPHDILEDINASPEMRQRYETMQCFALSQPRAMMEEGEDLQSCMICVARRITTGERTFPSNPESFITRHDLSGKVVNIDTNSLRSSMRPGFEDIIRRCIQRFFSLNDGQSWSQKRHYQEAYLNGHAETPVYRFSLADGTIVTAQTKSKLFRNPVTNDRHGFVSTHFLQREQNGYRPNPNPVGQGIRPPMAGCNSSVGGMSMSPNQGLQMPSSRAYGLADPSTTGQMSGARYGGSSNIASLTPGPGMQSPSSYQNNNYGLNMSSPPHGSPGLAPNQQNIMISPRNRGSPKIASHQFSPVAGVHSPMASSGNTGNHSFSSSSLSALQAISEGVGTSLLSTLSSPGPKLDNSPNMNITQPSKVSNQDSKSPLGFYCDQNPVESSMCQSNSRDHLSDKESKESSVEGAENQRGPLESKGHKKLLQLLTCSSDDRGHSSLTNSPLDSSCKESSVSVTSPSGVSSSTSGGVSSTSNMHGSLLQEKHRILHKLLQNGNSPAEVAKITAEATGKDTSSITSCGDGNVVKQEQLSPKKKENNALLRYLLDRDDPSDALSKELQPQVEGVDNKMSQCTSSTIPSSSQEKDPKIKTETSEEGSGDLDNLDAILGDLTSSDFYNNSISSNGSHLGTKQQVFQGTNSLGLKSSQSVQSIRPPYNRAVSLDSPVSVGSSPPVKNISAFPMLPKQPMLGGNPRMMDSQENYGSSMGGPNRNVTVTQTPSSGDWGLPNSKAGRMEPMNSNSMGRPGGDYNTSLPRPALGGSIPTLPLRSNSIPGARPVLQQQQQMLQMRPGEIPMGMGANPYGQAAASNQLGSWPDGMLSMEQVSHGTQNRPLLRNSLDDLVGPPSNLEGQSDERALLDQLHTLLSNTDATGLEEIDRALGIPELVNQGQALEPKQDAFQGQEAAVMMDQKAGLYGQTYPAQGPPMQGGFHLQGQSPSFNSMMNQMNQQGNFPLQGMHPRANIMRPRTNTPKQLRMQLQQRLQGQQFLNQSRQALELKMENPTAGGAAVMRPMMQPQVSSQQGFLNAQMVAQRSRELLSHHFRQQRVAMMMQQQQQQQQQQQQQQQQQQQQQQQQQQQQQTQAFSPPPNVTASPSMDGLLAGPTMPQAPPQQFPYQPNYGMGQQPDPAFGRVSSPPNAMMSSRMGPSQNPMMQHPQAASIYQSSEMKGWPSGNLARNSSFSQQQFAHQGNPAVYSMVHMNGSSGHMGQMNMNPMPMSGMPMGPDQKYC
For the molecule `N=c1ccn(CC(=O)c2ccc(-c3ccccc3)cc2)cc1`, the inhibition (as a rule, the change of the read-out against control, counted positive when it falls) was 37% (inactive).

As to `C(=NNc1ccc2ccccc2n1)c1ccccn1`, the inhibition was 60.6% (active).

Turning to `CC(=NNC(=S)Nc1ccc(C)cc1)c1ccccn1`, the inhibition was 59% (active).

`Cc1cc(-c2nnc(SCC(=O)Nc3ccccc3C(F)(F)F)o2)c(C)n1-c1ccccc1`: the inhibition is 33.3% (inactive).

As to `CCC(=O)NC(c1ccc(Cl)cc1Cl)c1ccc2cccnc2c1O` (stereo not given), the inhibition was 16.2% (inactive).

For the molecule `CCOc1ccc(C(=O)Nc2cnn(Cc3ccc(Cl)c(Cl)c3)c2)cc1`, the inhibition was 16% (inactive).

Turning to `Cc1ccc(-n2c(-c3ccccc3)c[n+]3c2CCc2ccccc2-3)c(C)c1`, the inhibition was 61.7% (active).

Take `CC1Cc2cc(-c3csc(NC(=O)Cc4cccs4)n3)ccc2N1S(C)(=O)=O` (stereo not given): the inhibition is 14.4% (inactive).

On to `Cc1ccc2nc(NC(=O)CSCC(=O)OCC(=O)c3ccccc3)sc2c1`, for which the inhibition is 46.5% (active).

For the molecule `O=c1[nH]cnc2c1nnn2C1OC(CO)C(O)C1O` (stereo not given), the inhibition was 59% (active).

As for `Cc1cccc(-n2c(N)c(-c3nc4ccccc4n3C)c3nc4ccccc4nc32)c1`, the inhibition is -11.4% (inactive).

For `CN(C)c1ccc(/C=C/c2ccc3ccccc3[n+]2C)cc1`, the inhibition is 62.3% (active).

Regarding `COc1ccc(C(=O)Nc2cnn(Cc3ccc(Cl)cc3)c2)cc1OC`, the inhibition was 26.3% (inactive).

Consider `CCOC(=O)c1cc2c(=Cc3ccc(N(C)C)cc3)c3ccccc3n2[n+]1C`, for which the inhibition was 46.2% (active).

Consider `COc1cc(C2c3cc4c(cc3C(OC3OC5COC(c6cccs6)OC5C(O)C3O)C3COC(=O)C23)OCO4)cc(OC)c1O` (stereo not given), for which the inhibition was 72.2% (active).

Take `CCc1nc(N)nc(N)c1-c1ccc(N(C)Cc2ccccc2)c([N+](=O)[O-])c1`: the inhibition was 63.5% (active).

In the case of `Cc1ccc(S(=O)(=O)Nc2ccccc2C(=O)Nc2nc(-c3ccc(F)cc3)cs2)cc1`, the inhibition was 20.7% (inactive).

Consider `COc1ccc(NC(=O)c2sc(=O)n(Cc3cccc(C(F)(F)F)c3)c2C)cc1OC`, for which the inhibition was 24.9% (inactive).

Turning to `CC#CC[N+](C)(C)CCCCCCCCCCCC`, the inhibition is 32.2% (inactive).

Consider `Cc1cccc2cc(-c3ccccc3)c(-c3ccccc3)c[n+]12`, for which the inhibition is 4.1% (inactive).

In the case of `CCN(CC)c1ccc(/C=C/c2ccc3ccc(OC)cc3[n+]2CC)cc1`, the inhibition is 50.1% (active).

As to `Cc1cc(/C=C2\Sc3ccccc3N2C)cc(C)[n+]1CC1CCCO1` (stereo not given), the inhibition was 37.1% (inactive).

On to `CC(C)CCCCCCCCCCCCC(=O)NCC(=O)NC1C(O)C(O)C(Nc2ncnc3nc[nH]c23)OC1C(O)CO` (stereo not given), for which the inhibition was 96.9% (active).

As to `O=C1NC(=O)C(c2ccc(F)cc2)N1` (stereo not given), the inhibition was 3.02% (inactive).

Regarding `CCN(CC)c1ccc(/C=C/c2cccc[n+]2C)c(OC)c1`, the inhibition is 48.1% (active).

Consider `CCc1ccc(/C=C/c2c[nH]c3ccccc23)[n+](CC)c1`, for which the inhibition was 29.8% (inactive).

In the case of `NC(=O)c1cc([N+](=O)[O-])ccc1NCc1ccc(O)cc1`, the inhibition is 25.3% (inactive).

In the case of `CCN(CC)CCCNc1nc2ccccc2c2[nH]c3ccc(OC)cc3c12`, the inhibition was -19.2% (inactive).

In the case of `CC1=NN(c2nc3ccccc3[nH]2)C(=O)C1Cc1ccccc1` (stereo not given), the inhibition was 53.5% (active).

Turning to `Nc1nc(N)c2c(ccc3c2ccn3Cc2cccc([N+](=O)[O-])c2)n1`, the inhibition is 76.1% (active).

Take `CCN1/C(=C/c2ccc3cc(C)ccc3[n+]2CC)Sc2ccccc21`: the inhibition was 57% (active).

Consider `CC(C)(C)c1ccc(-c2cn(-c3ccc(Br)cc3)c3[n+]2CCCS3)cc1`, for which the inhibition was 51.1% (active).

On to `COc1ccc(C2=Nn3c([n+](C)c4ccccc43)SC2)cc1`, for which the inhibition was 45.3% (active).

Take `CCOC(=O)C(C(C)=O)c1c(Br)c(O)c(O)c2c(C(=O)c3ccc(C)cc3)coc12` (stereo not given): the inhibition was 57.6% (active).

On to `N=c1c2c(n(Cc3ccc(F)cc3)c3c1CCC3)CCCC2`, for which the inhibition is 27.9% (inactive).

With `Cc1nc(N)nc(N)c1/C=C/C(C)(C)c1ccc(Cl)cc1`, the inhibition was 70% (active).

For the molecule `COCCn1c(C)cc(C(=O)COC(=O)c2ccccc2Br)c1C`, the inhibition is 71.7% (active).

With `CC(=O)c1cccc(N=c2scc(-c3ccc(S(=O)(=O)N4CCOCC4)cc3)n2CCO)c1`, the inhibition is 21.9% (inactive).

Consider `CC(=NNC(=S)N1CC2CCC(CC2)C1)c1ccccn1`, for which the inhibition is 35.5% (inactive).

Turning to `O=C(N/N=C/c1ccc[nH]1)c1ccc(COc2cccc3cccnc23)cc1`, the inhibition was 83% (active).
